# In PubChem BioAssay AID485294 (National Center for Advancing Translational Sciences (NCATS), 2010):
# Among all 370,000 compounds or so, about 150 (0.041%) were called active. Where a call stands in place of a potency, no number is given. Inconclusive results (about 14%) are left out. This is one part of a sample in which actives are shown more often than they occur. Calls follow the shape of the dose curve; as a rule, active = well fitted inhibition curve with a large enough effect; inconclusive = small, poorly fitted or top-dose-only effect; inactive = flat fitted curve, though single readings scatter.
# Target: Beta-lactamase (Escherichia coli (strain K12)) (UniProt P00811)
# Sequence (P00811 whole entry, looked up): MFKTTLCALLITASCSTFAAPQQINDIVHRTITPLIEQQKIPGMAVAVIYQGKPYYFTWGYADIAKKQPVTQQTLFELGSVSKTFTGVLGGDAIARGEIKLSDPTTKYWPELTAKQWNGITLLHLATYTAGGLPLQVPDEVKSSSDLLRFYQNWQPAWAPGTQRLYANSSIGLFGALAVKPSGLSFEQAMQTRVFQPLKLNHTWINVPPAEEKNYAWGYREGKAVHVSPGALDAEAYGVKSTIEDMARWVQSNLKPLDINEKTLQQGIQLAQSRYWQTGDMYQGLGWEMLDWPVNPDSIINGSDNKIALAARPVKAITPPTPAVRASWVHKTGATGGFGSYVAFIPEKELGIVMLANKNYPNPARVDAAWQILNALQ
# Assay: qHTS Inhibitors of AmpC Beta-Lactamase (assay with detergent); also: nearly all actives have a fitted effect of over 25% in size
# Conditions: AmpC hydrolysis of nitrocefin, absorbance 480 nm, 0.01% Triton; series mostly up to 114 µM
# Protocol: NIH Molecular Libraries Probe Production Network [MLPCN] NIH Chemical Genomics Center [NCGC] Assay Provider: Professor Brian Shoichet, UCSF Assay Overview: This aggregation profiling approach exploits the sensitivity of aggregate formation to detergent. Inhibition of b-lactamase is measured in the presence and absence of 0.01% Triton X-100. This particular assay had the prescence of 0.01% Triton X-100. See Pubchem assay "Promiscuous and Specific Inhibitors of AmpC Beta-Lactamase (assay without detergent)" for related screen. Compounds that inhibit only in the absence of detergent are considered likely promiscuous aggregators. A screen of 1,030 compounds was performed in Brian Shoichet's lab in 96-well format. AmpC activity was measured by following the absorbance at 480 nm. Nitrocefin is a chromogenic substrate: while nitrocefin is yellow (lmax 390 nm), the product of its hydrolysis is red (lmax 486 nm, 17,000 M-1). AmpC beta lactamase was provided by Shoichet Lab, UCSF.
# Buffer: 20 mM phosphate buffer, pH 7.0 Triton X-100: No Detergent screen: 0.0001%, Detergent screen: 0.01%. Reagents/Controls: Buffer in columns 3 and 4 as negative control (no enzyme). 5.3 nM AmpC in columns 1, 2, 5-48. Titration of UCSF compound 9 control (from 10 mM, then 1:2) pin-transferred to column 2. Column 1 is neutral (100% activity). Assay Steps: Six uL of reagents were dispensed to 1536-well Greiner black clear bottom plates. Compounds and controls (23 nL) were transferred via Kalypsys PinTool. The plates were incubated for 15 min at room temperature, and then 2 uL of 800 uM solution of nitrocefin was added to start the reaction. The plates were immediately transferred to and read every 20 seconds for 4 min on ViewLux (Perkin-Elmer) High-throughput CCD imager using 480 nm absorbance protocol. During dispense, reagent bottles were kept submerged into 4 deg C water bath. Keywords: NIH Roadmap, MLSCN, MLI, MLSMR, qHTS, NCGC, AmpC Beta-Lactamase, Aggregation
# Potency is read from the fitted curve at half-maximal effect.
row,Compound,Potency
1,CCn1c(C(=O)Nc2cc(Cl)ccc2C)cc2sc(Cl)cc21,inactive
2,Cc1ccc2nc(COc3cccc(NC(=O)Nc4ccc(C)c(Cl)c4)c3)cc(=O)n2c1,inactive
3,O=C(/C=C/c1ccccc1)Nc1cc(-c2nc3cc(Cl)ccc3o2)ccc1Cl,inactive
4,CC(C)(C)c1ccc(C(=O)NCC(c2ccc(Cl)cc2)N2CCOCC2)cc1 (centres undefined),inactive
5,CC(C)c1cc(CN2CCOCC2)cc(C(C)C)c1O,inactive
6,COc1ccc(C2CC(=O)N(Cc3ccccc3C)c3c2c(C)nn3-c2nc(C)cc(C)n2)c(OC)c1 (centres undefined),inactive
7,CCC(=O)Nc1ccc2nc(SCC(=O)N3CCc4ccccc43)sc2c1,inactive
8,COc1ccc(-c2nc3ccccc3s2)cc1NC(=O)COc1ccccc1C,inactive
9,Cc1nn(C(=O)c2c(F)cccc2F)c(C)c1S(=O)(=O)N1CCOCC1,inactive
10,Cc1cccc(-n2ncc(C(=O)N3CCN(c4ccc(Cl)cc4)CC3)c2C2CCN(C(=O)OC(C)(C)C)CC2)c1,inactive
11,CSc1ccc(C2C(C(=O)Nc3ccccc3)=C(C)Nc3nc4ccccc4n32)cc1 (centres undefined),inactive
12,Cc1oc2c(c1C(=O)Nc1ccc(F)c(F)c1)C1=NCCN1C=N2,inactive
13,CC(C)c1ccc(C2CC(=O)N3CN(C4CCCCC4)CSC3=C2C#N)cc1 (centres undefined),inactive
14,Cc1cc(C)c(NC(=O)c2cc3sc(Cl)cc3n2C)c(C)c1,56.2 µM (active)
15,CCC1=Nc2cc(C(=O)NCCCOC(C)C)ccc2Sc2ccc(C)cc21,inactive
16,CCc1ccccc1NC(=O)CSc1nnc([C@@H](NC(=O)OC(C)(C)C)C(C)C)o1,inactive
17,CCOc1cccc(NC(=O)CSc2ncc(-c3ccc(Cl)cc3)[nH]2)c1,inactive
18,CC1CCCN(S(=O)(=O)c2ccc3[nH]c(=O)cc(C(=O)NCCc4ccc(Cl)cc4)c3c2)C1 (centres undefined),inactive
19,CCCN(CCC)CCNC(=O)c1ccc2c(c1)NC(=O)C(CS(=O)(=O)Cc1cccc(Br)c1)N2 (centres undefined),inactive
20,O=C(O)c1ccc(CSc2nc3cccnc3n2Cc2cccc(F)c2)cc1,inactive
21,COc1ccc2c(c1)c(=O)c(C(=O)c1ccccc1)cn2CC(=O)Nc1ccc2c(c1)OCCO2,inactive
22,COc1ccccc1NC(=O)COC(=O)COc1ccccc1F,inactive
23,CCCNC(=O)CCC(=O)N1Cc2ccccc2Oc2ncccc21,inactive
24,CSc1ccccc1-c1nnc(NC(=O)c2ccc3c(c2)OCCO3)o1,inactive

row,Compound,Potency
1,Cc1ccccc1CNC(=O)Cn1c(C)c2cnn(-c3ccccc3)c(=O)c2c1C,inactive
2,CCOC(=O)c1c(S(=O)(=O)N2CCC(C(=O)NCc3ccccc3OC)CC2)c(C)n(C)c1C,inactive
3,Cc1csc2nc(COC(=O)c3ccccc3NC(=O)c3ccccc3Cl)cc(=O)n12,inactive
4,CCc1cccc(C)c1Nc1c(-c2ccc(N(C)C)cc2)nc2ncccn12,inactive
5,O=C(COc1ccccc1)NCc1ccc2c(c1)CCN2C(=O)c1ccc(F)cc1,inactive
6,CCCN(C(=O)Cn1cc(S(=O)(=O)N2CCN(c3ccccc3F)CC2)c2ccccc2c1=O)c1cccc(C)c1,inactive
7,Cc1c(-c2nc(-c3ccc4c(c3)OCO4)no2)nnn1-c1ccc(Br)cc1F,inactive
8,CC(C)C(=O)NC(=S)Nc1ccccc1F,inactive
9,CCCNc1ncnc2c1c(-c1ccccc1)cn2-c1ccc(OCC)cc1,inactive
10,COCCCNC(=O)c1c(NC(=O)c2cc(=O)c3cc(C)c(C)cc3o2)sc2c1CCCC2,inactive
11,COc1ccc(CCNc2ncnc3onc(-c4ccc(Cl)cc4)c23)c(OC)c1,inactive
12,CCOc1ccc(Nc2c(S(=O)(=O)c3ccccc3)cnc3ccccc23)cc1,inactive
13,Cn1c(C(=O)Nc2cccc(C(F)(F)F)c2)cc2c(=O)n3ccccc3nc21,inactive
14,COc1ccccc1CNC(=O)CCn1c(=O)c2ccccc2n(CC(=O)Nc2cccc(Cl)c2)c1=O,inactive
15,COc1ccc2c(c1)c(=O)c(S(=O)(=O)c1ccc(F)cc1)cn2CC(=O)Nc1ccc(C)cc1C,inactive
16,Cc1ccc(S(=O)(=O)N2CCc3cc(C(=O)Nc4ccc(Cl)cc4C)ccc32)cc1,inactive
17,Cc1c(NC(=O)Nc2ccc(F)c(Cl)c2)c(=O)n(-c2ccccc2)n1C,inactive
18,CC1CCN(S(=O)(=O)c2ccc3c(c2)N(CC(=O)NCCc2ccccc2)C(=O)CO3)CC1,inactive
19,COc1ccc(-c2nnc(SCC(=O)Nc3ccccc3C)o2)cc1OC,inactive
20,Cc1nn(Cc2ccc(F)cc2)c(C)c1NC(=O)c1cc(CC(C)C)on1,inactive
21,CCc1cc2c(cc3c(=O)n(CC(=O)NCCc4ccc(OC)c(OC)c4)ncn32)s1,inactive
22,CCOC(=O)c1nnn(CC(=O)NC(=O)Nc2ccccc2F)c1C(=O)OCC,inactive
23,Cc1ccc(Nc2c(-c3ccc(N(C)C)cc3)nc3nc[nH]n23)cc1,inactive
24,CCc1ccc(N2C(=O)CN(S(=O)(=O)CC)CC2(C)C(=O)NC2CCCCC2)cc1 (centres undefined),inactive

row,Compound,Potency
1,Cc1ccc2nc(-c3ccc(C)c(NC(=O)Cc4ccccc4)c3)oc2c1,inactive
2,CCN(CC)S(=O)(=O)c1ccc2c(c1)N(CC(=O)NCC(C)c1ccccc1)C(=O)CO2 (centres undefined),inactive
3,O=C(CSc1nnc(-c2ccccc2F)o1)Nc1cccc(C(F)(F)F)c1,inactive
4,CCCCn1cc(S(=O)(=O)c2ccc(OCC)cc2)c(=O)c2cc(OC)c(OC)cc21,inactive
5,COC(=O)c1c(NC(=O)c2cc(=O)c3c(C)cc(C)cc3o2)sc2c1CCCC2,inactive
6,Cc1ccc(N(C(=O)CNC(=O)c2ccco2)C(C(=O)NC2CCCC2)c2ccncc2)cc1 (centres undefined),14.1 µM (active)
7,O=C(Cn1c(=O)n(-c2ccc(F)cc2)c(=O)c2sccc21)Nc1cccc(C(F)(F)F)c1,inactive
8,COc1ccc(OC)c(NC(=O)Cn2c(=O)n(Cc3ccccc3)c(=O)c3ccccc32)c1,inactive
9,C[C@@H](NC(=O)OC(C)(C)C)c1nnc(S(=O)(=O)Cc2ccccc2)o1,8.91 µM (active)
10,COc1ccc(OCCCn2c(C3CC(=O)N(c4ccc(F)cc4)C3)nc3ccccc32)cc1 (centres undefined),inactive
11,Cc1cccc(NC(=O)Cn2c(C(F)(F)F)nc3ccccc32)c1C,inactive
12,O=C(Nc1ccc(O)c(-c2nc3ccccc3o2)c1)c1ccc(-c2cccc(Cl)c2)o1,inactive
13,Cc1ccccc1OCc1ccc(-c2nc(C#N)c(N3CCCCC3)o2)o1,inactive
14,COc1cc(NC(=O)c2noc3c2CSc2ccccc2-3)cc(OC)c1OC,inactive
15,N#Cc1cccc(CN2CCC(=O)N(CCO)CC2)c1,inactive
16,Cc1ccc(-c2cnc(NCc3ccc(C(C)C)cc3)n2C)cc1,inactive
17,COc1ccc(-c2nc3sc(CCNS(=O)(=O)c4ccc(F)c(C)c4)c(C)n3n2)cc1,inactive
18,O=S(=O)(NCC(c1ccccc1)N1CCc2ccccc21)c1ccccc1 (centres undefined),inactive
19,CC(C)(C)c1ccc(S(=O)(=O)N2CCN(C(=O)c3cc(-c4ccc(Br)cc4)n[nH]3)CC2)cc1,inactive
20,Cc1ccc(S(=O)(=O)c2c(Nc3cccc(Cl)c3)sc(C(=O)c3ccc4c(c3)OCO4)c2N)cc1,inactive
21,COCCCNC(=O)c1ccc(NC(=O)c2nsc3ccccc23)cc1,inactive
22,CCc1ccccc1NC(=O)Cn1c(=O)n(CC2CCC(C(=O)NCCc3ccccc3)CC2)c(=O)c2ccccc21 (centres undefined),inactive
23,CCOc1ccc(NC(=O)c2c(NC(=O)Cc3ccccc3)sc3c2CCCCC3)cc1,inactive
24,CCOC(=O)c1scc(-c2ccc(C)cc2)c1S(=O)(=O)Nc1cc(C)ccc1C,inactive

row,Compound,Potency
1,Cn1c(=O)nc2n(-c3ccc(Br)cc3)c3cccc(Cl)c3cc-2c1=O,inactive
2,O=C(Cn1c(-c2cccs2)cc2ccccc21)NCCc1ccc(Cl)cc1,inactive
3,COc1ccc(NC(=O)CCN2CCN(CCO)CC2)cc1,inactive
4,CCCn1c(=N)c(C(=O)NCc2ccccc2)cc2c(=O)n3cccc(C)c3nc21,inactive
5,Cc1ccc(NC(=O)c2cc3cc(C)ccc3n2C)cc1,inactive
6,CC(C)Sc1nnc([C@H](Cc2ccccc2)NC(=O)OC(C)(C)C)o1,inactive
7,CC(Oc1ccccc1F)C(=O)NN (centres undefined),79.4 µM (active)
8,CCOC(=O)c1c(C)oc2nc(C)nc(N3CCN(c4ccc(OC)cc4)CC3)c12,inactive
9,CN1C(=O)/C(=C\c2cc(Br)cs2)c2ccccc21,inactive
10,O=C(Cn1cc(SCc2ccccc2)c2ccccc21)N1CCCCC1,inactive
11,COc1ccc(NS(=O)(=O)c2ccc(N3CCOCC3)c(NC(=O)c3ccccc3Br)c2)cc1,inactive
12,CC(=O)N1CCCc2cc(S(=O)(=O)Nc3ccc(Cl)cc3F)ccc21,inactive
13,Cc1c(C(=O)N2CCCC2)oc2c1-c1nn(CC(=O)NCc3ccc(OC(C)C)cc3)cc1CC2,inactive
14,CCCN(CCC)C(=O)C(Cc1ccccc1)NS(=O)(=O)c1ccc2c(c1)c(=O)n(C)c(=O)n2C (centres undefined),inactive
15,CCOc1ccc(C(=O)/C=C/c2cn(CC(O)CN3CCCCCC3)c3ccccc23)cc1 (centres undefined),inactive
16,O=C1OC(OC(=O)c2ccccc2Br)C(N2CCOCC2)=C1Cl (centres undefined),10 µM (active)
17,COc1ccc(-c2nc(C)c(CCNC(=O)c3ccc(C(F)(F)F)cc3)s2)cc1OC,inactive
18,CC1CCCN(Cc2c(O)ccc3c(=O)c(Oc4ccc(C(C)(C)C)cc4)c(C(F)(F)F)oc23)C1 (centres undefined),inactive
19,CCOc1cc(C(=O)NCCc2csc3nc(-c4ccc(C)cc4)nn23)cc(OCC)c1OCC,inactive
20,COc1ccc(/C=C/c2nc(C#N)c(NCc3ccc(F)cc3)o2)cc1OC,inactive
21,Cc1ccc2c(=O)c(C(=O)c3ccc(Cl)cc3)cn(CC(=O)NC3CCCCC3)c2n1,inactive
22,COc1ccc(C(=O)ON=C2c3ccccc3-c3ccccc32)cc1OC,inactive
